Rows were chosen to be rich in hits. Some 2% of all compounds tested hit in one or more screens of this group.
Beta2AR agonist: human beta-2 adrenergic receptor agonism by FAP. P07550. Am2.2-beta2AR cells, FAP receptor internalization, flow cytometry. response, % (concentration not given with the values). hit rate 0.43% among 340,000;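 active means response above a set limit, near 3 SD of response in nonfluorescent compounds, cut at about 42% in these data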
Exocytosis inh: blocks lytic granule exocytosis; TALL-104 LAMP-1 surface exposure, flow cytometry; cells stimulated with thapsigargin and PMA; inhibition, % at 10 µM; hit rate 0.66% among 360,000; AID 651702;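 active means inhibition above about 55%, limit read from the data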
TLR9-MyD88 inh: blocks human TLR9 binding to MyD88; Q9NR96+Q99836; CHO BLA complementation TLR9-MyD88, CCF4 FRET ratio; inhibition, % at 4.98 µM; hit rate 0.21% among 340,000; AID 504734;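 active means inhibition above the mean over all tested compounds plus 3 SD, cut at about 21% in these data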;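 further: 0% = DMSO only wells and 100% = clavulanate BLA inhibitor control wells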
Target sequence (Q99836 whole entry, looked up): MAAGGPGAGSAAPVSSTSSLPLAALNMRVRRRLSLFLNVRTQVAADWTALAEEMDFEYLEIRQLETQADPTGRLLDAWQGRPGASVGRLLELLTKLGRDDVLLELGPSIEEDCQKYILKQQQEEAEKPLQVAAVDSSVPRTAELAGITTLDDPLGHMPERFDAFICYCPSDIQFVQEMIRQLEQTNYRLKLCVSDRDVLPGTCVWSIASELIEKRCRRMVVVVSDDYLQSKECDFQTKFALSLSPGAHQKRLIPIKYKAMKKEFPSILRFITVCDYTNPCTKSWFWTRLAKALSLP
Target sequence (Q9NR96 whole entry, looked up): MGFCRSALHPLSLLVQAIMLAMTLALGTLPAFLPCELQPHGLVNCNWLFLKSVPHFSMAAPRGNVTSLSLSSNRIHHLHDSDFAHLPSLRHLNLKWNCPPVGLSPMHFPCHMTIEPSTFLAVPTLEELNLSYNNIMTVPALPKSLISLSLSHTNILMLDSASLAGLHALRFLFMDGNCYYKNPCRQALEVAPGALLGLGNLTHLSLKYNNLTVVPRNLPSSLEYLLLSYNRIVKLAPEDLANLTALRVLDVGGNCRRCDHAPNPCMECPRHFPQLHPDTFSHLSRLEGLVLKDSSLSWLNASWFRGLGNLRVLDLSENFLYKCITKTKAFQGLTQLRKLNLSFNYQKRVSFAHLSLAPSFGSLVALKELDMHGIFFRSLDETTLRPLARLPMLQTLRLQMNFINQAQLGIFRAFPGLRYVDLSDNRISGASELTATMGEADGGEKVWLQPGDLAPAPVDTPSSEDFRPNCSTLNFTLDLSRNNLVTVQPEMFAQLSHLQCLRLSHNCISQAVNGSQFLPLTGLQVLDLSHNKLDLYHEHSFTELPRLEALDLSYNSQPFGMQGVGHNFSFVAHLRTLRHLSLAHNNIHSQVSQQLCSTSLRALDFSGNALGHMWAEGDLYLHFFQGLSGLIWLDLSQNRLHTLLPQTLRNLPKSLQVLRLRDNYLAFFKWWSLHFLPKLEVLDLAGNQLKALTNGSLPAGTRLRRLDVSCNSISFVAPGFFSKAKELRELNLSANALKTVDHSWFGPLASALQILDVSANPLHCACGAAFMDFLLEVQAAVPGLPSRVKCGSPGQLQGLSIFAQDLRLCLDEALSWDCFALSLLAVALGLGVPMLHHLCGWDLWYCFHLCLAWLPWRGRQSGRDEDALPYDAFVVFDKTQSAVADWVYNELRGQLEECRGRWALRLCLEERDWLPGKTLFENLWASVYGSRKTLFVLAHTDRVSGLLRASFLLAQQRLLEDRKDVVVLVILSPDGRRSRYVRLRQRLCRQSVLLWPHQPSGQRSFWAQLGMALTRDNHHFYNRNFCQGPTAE
ABHD5 PLIN5 PPI: blocks binding of human ABHD5 to perilipin-5; inhibition, % at 4 µM; Split G. princeps luciferase complementation, luminescence, 4 h; Q00G26+Q8WTS1; hit rate 0.78% among 360,000;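 active means inhibition above the mean inhibition across every tested compound plus 3 SD, cut at about 22% in these data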;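 further: 0% = DMSO only wells and the 100% control is not disclosed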
TLR4-MyD88 BLA: inhibitors of human TLR4-MyD88 binding; HeLa CL3-4 TLR4/MyD88 BLA complementation, FRET ratio; inhibition, % at 8.4 µM; hit rate 0.18% among 200,000; AID 861; in the data active means inhibition above about 25%;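 further: 0% = vehicle and 100% = reference inhibitor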
NOD2-RIPK2 inh: blocks binding of human NOD2 to RIPK2; inhibition, % at 4.98 µM; O43353; hit rate 0.38% among 360,000; CHO BLA complementation NOD2-RIPK2, CCF4 ratio; in the data active means inhibition above about 21%;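 further: 0% = vehicle only and 100% = reference blocker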
TLR9-MyD88 conf: confirmation of human TLR9-MyD88 binding inhibitors | hit rate 51% among 680 | AID 540250 | inhibition, % at 4.98 µM | shares compounds with TLR9-MyD88 inh | CHO TLR9/MyD88 BLA complementation, CCF4 FRET ratio;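 active means mean inhibition across three repeats above about 21% taken from the earlier screen, limit read from the data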;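 further: blue over green emission ratio reports constitutive TLR9 MyD88 association via BLA complementation; 0% = DMSO vehicle wells and 100% = clavulanate BLA inhibitor wells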
BLA nonselective: counter-screen for TLR9-MyD88 inhibitors: non-selective beta-lactamase inhibitors; shares compounds with TLR9-MyD88 inh; CHO-BLA cells, CCF4 FRET ratio, BLA reporter; inhibition, % at 4.98 µM; hit rate 7% among 680;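 active means mean inhibition above a 50% cutoff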;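 further: counterscreen of TLR9-MyD88 hits on CMV-driven BLA in CHO-K1 cells; 0% = DMSO alone and 100% = clavulanate blocking BLA; higher means less blue over green ratio so more BLA blockade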
TLR9 CHO tox: counter-screen for TLR9-MyD88 inhibitors: cytotoxicity in CHO cells | AID 588336 | luminescence | inhibition, % at 4.98 µM | hit rate 39% among 680 | shares compounds with TLR9-MyD88 inh; in the data active means inhibition above about 11%
* hit, by the source's call.

How did O=C1c2ccccc2NC(c2ccc(-c3ccc(C(F)(F)F)cc3)o2)N1O (configuration not stated) do in these assays?
Beta2AR agonist: -11.2; Exocytosis inh: 5.5; TLR9-MyD88 inh: 23.8*; ABHD5 PLIN5 PPI: 6.4; NOD2-RIPK2 inh: 4.2; TLR9-MyD88 conf: 4.1; BLA nonselective: 4.5; TLR9 CHO tox: 40.8*

What do the screens show for `COc1ccc(-c2cc(C(=O)NCc3ccco3)c3ccccc3n2)c(OC)c1`?
Beta2AR agonist: -7.2; Exocytosis inh: -4.2; TLR9-MyD88 inh: 32.7*; ABHD5 PLIN5 PPI: 2.8; NOD2-RIPK2 inh: -4.1; TLR9-MyD88 conf: 1.2; BLA nonselective: -0.6; TLR9 CHO tox: -1.6

How did COc1ccc(C(=O)/C=C/Nc2ccccn2)c(OC)c1 do in these assays?
Beta2AR agonist: -20.4; Exocytosis inh: -3.5; ABHD5 PLIN5 PPI: 3.0; NOD2-RIPK2 inh: -4.5

How did CC(C)N1CC(=O)N2CSCC2C1=O (configuration not stated) do in these assays?
Exocytosis inh: -6.0; ABHD5 PLIN5 PPI: -0.3; NOD2-RIPK2 inh: -0.2

Results for OCc1nc2ccccc2n1CCCc1ccccc1 ?
Exocytosis inh: -6.7; TLR9-MyD88 inh: -14.5; ABHD5 PLIN5 PPI: -1.8; NOD2-RIPK2 inh: -6.9

How did CCOC(=O)[C@]12CCCC=C1N(Cc1ccc3c(c1)OCO3)C(=O)[C@H](CC(=O)NCCCN1CCCC1=O)C2 do in these assays?
Exocytosis inh: -5.1; ABHD5 PLIN5 PPI: 3.6; NOD2-RIPK2 inh: 7.9

How did O=C(OCn1ncc(Br)c(Br)c1=O)c1ccccc1Cl do in these assays?
Beta2AR agonist: 48.9*; Exocytosis inh: 97.5*; TLR9-MyD88 inh: 31.6*; ABHD5 PLIN5 PPI: 10.0; TLR4-MyD88 BLA: 14.2; NOD2-RIPK2 inh: 82.4*; TLR9-MyD88 conf: 35.6*; BLA nonselective: 24.2; TLR9 CHO tox: 100.1*

What do the screens show for `Cc1ccc2nc(-c3ccccc3)c(Cc3cccc(F)c3)n2c1`?
Exocytosis inh: -9.0; ABHD5 PLIN5 PPI: -4.9; NOD2-RIPK2 inh: -2.9

How did Cc1cccc(N2C(=O)/C(=C\c3ccc(OC(F)F)cc3)c3ccccc3C2=O)c1 do in these assays?
Beta2AR agonist: 25.4; Exocytosis inh: 0.7; TLR9-MyD88 inh: 50.1*; ABHD5 PLIN5 PPI: 8.6; TLR4-MyD88 BLA: 16.6; NOD2-RIPK2 inh: -3.2; TLR9-MyD88 conf: 45.2*; BLA nonselective: 47.2; TLR9 CHO tox: 0.3

Results for CN(C)c1ccc(NC2=C(Cl)C(=O)c3ccccc3C2=O)cc1 ?
Beta2AR agonist: 18.6; Exocytosis inh: 28.2; TLR9-MyD88 inh: 25.3*; ABHD5 PLIN5 PPI: 1.7; TLR4-MyD88 BLA: -32.8; NOD2-RIPK2 inh: 7.6; TLR9-MyD88 conf: 22.5*; BLA nonselective: 4.4; TLR9 CHO tox: 19.0*

How did Cc1ccc(C(O)c2ncc(-c3ccc4ccccc4c3)[nH]2)cc1F (configuration not stated) do in these assays?
Exocytosis inh: -9.5; ABHD5 PLIN5 PPI: -7.7; NOD2-RIPK2 inh: -0.8

Results for CC1=C(C(=O)N(C)C)CC(CC(=O)NC(c2ccccc2)c2ccccc2)C(=O)N1CCCN1CCCC1=O (configuration not stated) ?
Exocytosis inh: -1.2; TLR9-MyD88 inh: 3.6; ABHD5 PLIN5 PPI: 0.3; NOD2-RIPK2 inh: -5.2

How did O=C(COC(=O)c1cccc(Br)c1)Nc1ccc2[nH]c(=O)[nH]c2c1 do in these assays?
Beta2AR agonist: -6.2; Exocytosis inh: -7.8; TLR9-MyD88 inh: 20.9*; ABHD5 PLIN5 PPI: -1.1; NOD2-RIPK2 inh: 2.6; TLR9-MyD88 conf: 0.5; BLA nonselective: -2.3; TLR9 CHO tox: 3.2

Results for CCN(CC(=O)Nc1cccc(OC)c1)C(=O)C1CC(=O)N(Cc2ccccc2Cl)C1 (configuration not stated) ?
Exocytosis inh: 2.0; TLR9-MyD88 inh: -0.9; ABHD5 PLIN5 PPI: 2.3; NOD2-RIPK2 inh: -4.8

What do the screens show for `CS(=O)(=O)c1cnc(-c2cccnc2)nc1N`?
Beta2AR agonist: 7.6; Exocytosis inh: -4.8; TLR9-MyD88 inh: 21.8*; ABHD5 PLIN5 PPI: -0.3; TLR4-MyD88 BLA: -2.2; NOD2-RIPK2 inh: -12.3; TLR9-MyD88 conf: 0.5; BLA nonselective: -1.4; TLR9 CHO tox: 5.9

What do the screens show for `O=C(C1=NN(c2ccccc2)C2C(=O)N(c3ccc(Cl)cc3)C(=O)C12)c1ccccc1` (configuration not stated)?
Beta2AR agonist: 7.7; Exocytosis inh: -1.8; TLR9-MyD88 inh: 29.8*; ABHD5 PLIN5 PPI: -2.1; TLR4-MyD88 BLA: 15.2; NOD2-RIPK2 inh: 14.7; TLR9-MyD88 conf: 24.8*; BLA nonselective: 24.3; TLR9 CHO tox: -1.4

How did Cc1cc2nc(-c3ccccc3Br)n(/C=C(\c3ccccc3)n3c(=O)[nH]c4ccccc43)c2cc1C do in these assays?
Exocytosis inh: -1.5; ABHD5 PLIN5 PPI: -3.5; NOD2-RIPK2 inh: -3.2

Results for CCCCC1Cc2[nH]c(=S)[nH]c(=O)c2C(c2cccc3ccccc23)O1 (configuration not stated) ?
Exocytosis inh: 4.5; ABHD5 PLIN5 PPI: 3.0; NOD2-RIPK2 inh: 3.7

Results for CC(=O)N(C)C[C@H]1Oc2ncc(Br)cc2C(=O)N([C@H](C)CO)C[C@@H]1C ?
Exocytosis inh: -6.3; TLR9-MyD88 inh: 3.8; ABHD5 PLIN5 PPI: 2.9; NOD2-RIPK2 inh: -6.6

What do the screens show for `O=C1Cc2ccccc2C(=O)N1c1ccccc1`?
Beta2AR agonist: 5.7; Exocytosis inh: -6.6; TLR9-MyD88 inh: 31.4*; ABHD5 PLIN5 PPI: 7.3; NOD2-RIPK2 inh: -7.3; TLR9-MyD88 conf: 42.5*; BLA nonselective: 45.5; TLR9 CHO tox: 6.2

What do the screens show for `O=C1c2c(-c3ccc(Br)cc3)noc2CCN1Cc1cn(C2CCCC2)nn1`?
Exocytosis inh: 0.0; ABHD5 PLIN5 PPI: 10.9; NOD2-RIPK2 inh: -2.6

Results for CC1(c2ccc(OCC(N)=O)cc2)NC(=O)NC1=O (configuration not stated) ?
Beta2AR agonist: 2.7; Exocytosis inh: -8.2; TLR9-MyD88 inh: 6.3; ABHD5 PLIN5 PPI: 10.0; NOD2-RIPK2 inh: -12.6

Results for O=C(NCCc1cn2cccnc2n1)C1CCC(=O)N(Cc2ccccc2F)C1 (configuration not stated) ?
Exocytosis inh: -8.4; TLR9-MyD88 inh: 1.3; ABHD5 PLIN5 PPI: -1.3; NOD2-RIPK2 inh: 20.9

How did CS(=O)(=O)n1c2ccccc2c(=O)n1-c1ccccc1CCl do in these assays?
Exocytosis inh: -2.8; ABHD5 PLIN5 PPI: -1.8; NOD2-RIPK2 inh: -1.5

Assay outcomes as filed in PubChem BioAssay.
